The results in this text go back to article PMC4336329 (PLoS ONE, 2015).

The whole screen tested about 310,000 compounds, of which about 14,000 (4.5%) showed an effect of 50% or more. Effects have a minus sign here. What follows is part of a selection rich in strong results, with near analogues and random picks from the rest.
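Further: peak tail current of the secondary pulse compared with the same well before compound.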

For this experiment, the target named is human ether-à-go-go-related gene (hERG) potassium channel (human, UniProt Q12809). Put plainly: primary screen, population patch clamp on CHO cells stably expressing hERG; higher = less effect of the substance.
human ether-à-go-go-related gene (hERG) potassium channel, sequence (Q12809 whole entry, looked up): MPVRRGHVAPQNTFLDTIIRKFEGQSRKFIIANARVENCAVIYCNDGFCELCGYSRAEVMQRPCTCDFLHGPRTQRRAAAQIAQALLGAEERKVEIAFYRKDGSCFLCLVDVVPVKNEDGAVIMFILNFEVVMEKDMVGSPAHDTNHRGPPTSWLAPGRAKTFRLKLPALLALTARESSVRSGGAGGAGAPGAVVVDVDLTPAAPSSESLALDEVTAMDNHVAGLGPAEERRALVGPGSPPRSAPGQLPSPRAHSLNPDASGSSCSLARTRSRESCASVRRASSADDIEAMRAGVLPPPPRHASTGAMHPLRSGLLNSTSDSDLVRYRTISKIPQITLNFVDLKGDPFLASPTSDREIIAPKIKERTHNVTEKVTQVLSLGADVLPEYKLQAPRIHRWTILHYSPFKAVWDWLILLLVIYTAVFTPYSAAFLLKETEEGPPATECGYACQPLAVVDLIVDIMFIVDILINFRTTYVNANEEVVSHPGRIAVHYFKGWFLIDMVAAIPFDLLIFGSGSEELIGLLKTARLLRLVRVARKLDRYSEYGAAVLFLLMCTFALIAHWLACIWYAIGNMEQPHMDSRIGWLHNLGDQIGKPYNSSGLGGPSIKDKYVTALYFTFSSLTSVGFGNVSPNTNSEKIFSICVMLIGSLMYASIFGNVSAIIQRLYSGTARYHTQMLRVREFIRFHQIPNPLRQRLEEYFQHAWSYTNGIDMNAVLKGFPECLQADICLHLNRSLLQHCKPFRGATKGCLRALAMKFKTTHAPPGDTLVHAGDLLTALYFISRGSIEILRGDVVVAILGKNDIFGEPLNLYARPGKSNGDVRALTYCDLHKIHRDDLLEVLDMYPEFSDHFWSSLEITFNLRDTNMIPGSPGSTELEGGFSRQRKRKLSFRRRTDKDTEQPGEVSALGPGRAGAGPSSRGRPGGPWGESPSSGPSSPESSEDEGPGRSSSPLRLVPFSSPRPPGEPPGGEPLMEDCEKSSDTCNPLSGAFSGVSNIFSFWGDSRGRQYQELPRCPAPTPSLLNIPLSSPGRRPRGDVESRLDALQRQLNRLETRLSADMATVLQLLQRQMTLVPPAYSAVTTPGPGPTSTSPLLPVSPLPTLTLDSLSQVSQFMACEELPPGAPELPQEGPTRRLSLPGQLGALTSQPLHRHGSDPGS
With `Cc1cccnc1NCC(O)COc1ccccc1` (stereo not shown), the “hERG current change (%, negative = inhibition) at 10uM” value was -37.5%. For `Cc1cc(C)n(C(C)CC(=O)Nc2ccc(-c3ccno3)cc2)n1` (stereo not shown) the value was 1.47%; for `CCn1cc(CN2CCc3c([nH]c4ccccc34)C2c2cccc(O)c2)c(C)n1` (stereo not shown), -18.8%; for `CCOC(=O)Cc1csc(NC(=O)/C=C/c2ccc(Cl)cc2)n1`, -9.29%. For `Cl.c1ccc2c(c1)oc1c(Nc3ccc(CN4CCOCC4)cc3)ncnc12`, the “hERG current change (%, negative = inhibition) at 10uM” value is -62%. As to `CCCCN(C(=O)c1ccc([N+](=O)[O-])s1)c1c(N)n(CC(C)C)c(=O)[nH]c1=O`, the “hERG current change (%, negative = inhibition) at 10uM” value is on record as 5.29%. For `Cc1nn(CCCC(=O)NCc2ccc(Cl)cc2)c(C)c1[N+](=O)[O-]` the value was -41.9%; for `O=C(NCCCCCc1nc2ccccc2[nH]1)c1ccccc1Cl`, -6.43%. For `Cc1ccc(NC(=O)C2CCCN2C(=O)c2cccs2)c(C)c1` (stereo not shown) the value was 12.7%.

As to `Cc1c(-c2ccc(/C=N/NC(=O)C(=O)Nc3ccccc3F)o2)cccc1[N+](=O)[O-]`, the “hERG current change (%, negative = inhibition) at 10uM” value amounted to 21.1%. For `COC(=O)c1c(N)n(CCCN2CCOCC2)c2nc3ccccc3nc12` the value was -29.9%; for `Nc1ccc2oc3ccc(N)cc3c(=O)c2c1`, 13.8%.

On to `Cc1ccc(O)c(Nc2ncnc3ccccc23)c1.Cl`, for which the “hERG current change (%, negative = inhibition) at 10uM” value was 11.8%. For `Cc1ccc(NC(=O)C2(N3CCC3=O)CCCCC2)cc1` the value was 6.92%; for `Cc1cc(Cl)ccc1C1=CC(=O)C[C@H](c2ccc(F)cc2)C1`, 15.7%; for `Cc1ccc(OCC(=O)N2CCN(c3nnc(-c4ccccc4)c4ccccc34)CC2)cc1`, -61.5%.

For `Cc1nnc(NC(=O)c2cc(S(=O)(=O)N3CCCCC3)ccc2Cl)s1`, the “hERG current change (%, negative = inhibition) at 10uM” value is reported as 14.6%. As to `CC1CCCN(CCC(=O)Nc2ccc3c(c2)CCC3)C1.Cl` (stereo not shown), the “hERG current change (%, negative = inhibition) at 10uM” value is recorded as -33.5%. With `COc1ccc(NC(=O)c2ccc(-n3c(C)ccc3C)cc2)c(OC)c1`, the “hERG current change (%, negative = inhibition) at 10uM” value is on record as -24.3%.

For the compound `CN1CCN(C2=Nc3ccccc3Oc3ccc(Cl)cc32)CC1.O=C(O)CCC(=O)O`, the “hERG current change (%, negative = inhibition) at 10uM” value is given as -6.25%. In the case of `CCCCOC(=O)Nc1ccc(C(=O)OCCC)cc1`, the “hERG current change (%, negative = inhibition) at 10uM” value is listed as -12.9%. For `O=C(/C=C/c1ccccc1)N/C(=C\c1ccco1)C(=O)O` the value was 19.6%; for `COc1ccc(OC)c(C2C3CN(C(C)C)CC=C3C(C#N)=C(N)C2(C#N)C#N)c1` (stereo not shown), -16.2%; for `O=C(Nc1cccc(F)c1)NC1CCN(Cc2ccccc2)CC1`, -56.4%. In the case of `CCOC(=O)C1(Cc2ccc(OC)cc2)CCN(C(=O)CCc2cnccn2)CC1`, the “hERG current change (%, negative = inhibition) at 10uM” value was -7.37%.

With `CCCN1CCC(=O)N([C@H](COc2ccccc2)CC(C)C)CC1`, the “hERG current change (%, negative = inhibition) at 10uM” value was -81.9%.

Regarding `CCOCCn1c(COc2ccc(C)cc2)nc2ccccc21`, the “hERG current change (%, negative = inhibition) at 10uM” value was -52.6%.

Take `CCCn1c(=N)c(C#N)cc2c(=O)n3ccccc3nc21`: the “hERG current change (%, negative = inhibition) at 10uM” value is reported as -9.89%.
